IMPase cell inh: cell-permeable inhibitors of inositol monophosphatase (IMPase); P97697; CHO-M1 cells, IP1 accumulation, HTRF TR-FRET ratio; inhibition (IP1 accumulation), % at 46.1 µM; 120,000 tested, under 10 active; active means well fitted curve in the direction sought with a large enough effect in the signal ratio, not every such curve was filed as active; inconclusive means small, poorly fitted or top-dose-only effect, or a change in a side signal; inactive means no such curve, though single readings can be large or run the other way; the % refers to the signal ratio;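 further: cells stimulated with carbachol in lithium chloride buffer; plate controls were DMSO basal wells for no effect and reference inhibitor wells for full effect; higher means more IMPase inhibition seen as more IP1 and lower FRET ratio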
Target sequence (P97697 whole entry, looked up): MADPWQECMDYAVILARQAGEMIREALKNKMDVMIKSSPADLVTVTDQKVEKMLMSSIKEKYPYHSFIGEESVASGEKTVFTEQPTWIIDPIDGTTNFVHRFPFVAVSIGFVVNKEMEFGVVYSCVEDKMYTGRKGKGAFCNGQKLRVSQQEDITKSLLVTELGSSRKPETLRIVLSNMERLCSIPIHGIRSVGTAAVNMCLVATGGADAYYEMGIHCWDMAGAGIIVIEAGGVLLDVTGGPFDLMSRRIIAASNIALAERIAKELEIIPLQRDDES
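In this qHTS, compounds (final up to 46 uM) act on CHO-M1 cells that are then activated through the M1 receptor with carbachol, in pH 7.4 buffer containing 50 mM LiCl, for 30 min. IP1 accumulation is quantified by the IP-One immunoassay.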
HPGD inh: blocks human HPGD enzyme activity; purified HPGD, NADH fluorescence kinetic, PGE2 substrate; Potency, µM, for inactives: at the top dose activity change, negative = inhibition, hits mostly inhibitors; 4.3% of 150,000 active; further: potency means the concentration at half of the fitted maximal effect
Target sequence (P15428 whole entry, looked up): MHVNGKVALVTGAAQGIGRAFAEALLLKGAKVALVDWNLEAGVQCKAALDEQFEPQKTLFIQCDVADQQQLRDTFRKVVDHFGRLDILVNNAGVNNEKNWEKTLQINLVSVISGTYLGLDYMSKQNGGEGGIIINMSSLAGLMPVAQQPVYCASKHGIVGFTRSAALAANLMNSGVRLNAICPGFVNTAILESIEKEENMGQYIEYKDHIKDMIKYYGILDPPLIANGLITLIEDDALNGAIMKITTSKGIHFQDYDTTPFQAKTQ
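NADH formation kinetics: reaction with 30 uM PGE2 and 1 mM NAD+ (final), 20 nM enzyme, Tris-HCl pH 8 with Tween 20, after 15 min compound preincubation at room temperature. Fluorescence change, last versus first of five reads.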
PNC inhibitor: blocks assembly of the perinucleolar compartment. PC3M PTB-GFP, PNC prevalence imaging, 16 h; hits give low values. activity change (PNC), negative = inhibition, % at 10 µM. 3.1% of 140,000 active. AID 2417;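 active means readout at or below -70, meaning at least 70% loss of cells showing the perinucleolar compartment, a nuclear body marking cancer cells; inconclusive means readout between -30 and a set limit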;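 further: plate controls were DMSO wells for no effect and camptothecin positive control wells for full effect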
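PC3M cells stably expressing PTB-GFP, 750–1000 cells/well, treated 16 h at 37 °C with compound (23 nl of library stock), in duplicate. After paraformaldehyde fixation and Hoechst stain, imaged at 20x; PNC prevalence scored by image analysis.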
ALDH1A1 inh: ALDH1A1 (human) enzyme inhibition. P00352. Purified ALDH1A1, NADH fluorescence, propionaldehyde substrate. Potency, µM (highest dose often 75.3 µM), for inactives: at the top dose activity, negative = inhibition, most hits filed as inhibitors. 7.3% of 220,000 active;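 further: potency means the concentration at half of the fitted maximal effect; plate controls were no enzyme wells and a reference inhibitor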
Luc counter: counter-screen: inhibitors of Kinase-Glo firefly luciferase. AID 1379. Kinase-Glo luciferase, ATP luminescence, 8 min. Potency, µM (doses to about 38.3 µM), for the others: at the top dose activity change, negative = inhibition, hits mostly inhibitors. 0.28% of 200,000 active; active means well fitted inhibition curve with a large enough effect; inconclusive means small, poorly fitted or top-dose-only effect; further: potency means the concentration at half of the fitted maximal effect; nearly all actives have a fitted effect of over 60% in size
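Light output from Kinase-Glo luciferase with luciferin and 10 uM ATP in 50 mM imidazole pH 7.2, KCl, MgCl2, Tween 20, BSA; compound pin-delivered, 8-min ambient incubation, then luminescence read.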
LMNA splice mod: modulators of lamin A splicing; HeLa LMNA splicing GFP/RFP minigene ratio, 48 h; Potency, µM (titrated, usually from 46.1 µM), without a hit: at the highest dose ratio change, negative = inhibition, most hits filed as inhibitors; 0.01% of 200,000 active; AID 1487; active means well fitted inhibition curve with a large enough effect in the signal ratio, with a control signal flat, not every such curve was filed as active; inconclusive means small, poorly fitted or top-dose-only effect, or effect the other way, or a change in a side signal; the % refers to the signal ratio; further: potency means the concentration at half of the fitted maximal effect
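S3 HeLa cells stably expressing lamin A-EGFP splicing minigene plus DsRed2, 600 cells/well, 48 h compound exposure at 37C. Laser-scanning cytometry; analysed as GFP (500-530 nm)/RFP (575-640 nm) total intensity ratio; 0.5% DMSO vehicle.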
Starred values were filed as active, the others as inactive; ? = inconclusive; . = no result given; [ ] = dose if it differs, or a comment. Compounds with a hit are over-represented: about 10% of the library has one in this group of screens. Unless noted, the call rests on the fitted dose curve; in most records, active means well fitted inhibition curve with a large enough effect (not every such curve was filed as active); inconclusive means small, poorly fitted or top-dose-only effect, or another doubt; inactive means no such curve, though single readings can be large or run the other way. Unless noted, on the % scale 0 is the no-effect control and ±100 the full control effect.

SMILES	IMPase cell inh	HPGD inh	PNC inhibitor	ALDH1A1 inh	Luc counter	LMNA splice mod
Cc1cc(C(=O)c2ccccc2)c(NC(=O)CCl)s1	.	?	?	2.5µM*	1%	?
COc1ccc(NC(=O)c2ccc(Cc3ccc(C)cc3)o2)cc1	8	?	?	25µM*	1%	?
CCSc1nnc(NC(=O)c2ccc3ccccc3n2)s1	?	-24%	8	?	3%	?
CCOC(=O)C1CCN(C(=O)c2sc3nc(-c4ccccc4)cn3c2C)CC1	0	-11%	-9	-8%	-4%	-1%
CC(C)(C)C1CCC2(CC1)C(C#N)=C(SCC(=O)NC1CCCCC1)NC(=O)C2C#N (stereo not given)	3	-14%	-24	?	-7%	?
Oc1ccc(-c2csc(NCc3ccco3)n2)cc1	0	-14%	17	?	-4%	-30%
O=C(C(Cl)Cl)N1c2ccccc2OCC1c1ccccc1 (stereo not given)	9	-12%	?	1.3µM*	0%	-7%
O=C(CSc1nnc2sc3ccccc3n12)c1ccco1	-8	22µM*	-13	16µM*	-3%	1%
Cc1onc(-c2ccccc2Cl)c1C(=O)N1CCN(c2ccccc2)CC1	2	-12%	?	4%	-4%	?
CCCCC(c1nnnn1CCOC)N1CCN(CC)CC1 (stereo not given)	-10	-8%	-100*	1%	0%	-12%
Cc1cc(C)nc(N2CCN(C(=O)c3ccc(S(=O)(=O)N4CCCCCC4)cc3)CC2)n1	.	.	.	18µM*	-1%	?
O=c1[nH]c(N/N=C/c2ccccc2)nc2ccccc12	-1	?	39	?	2%	-6%
O=C(CN1CCC(n2nnc3cc(C(F)(F)F)ccc32)CC1)NCc1cccs1	2	1%	?	3%	0%	?
CCn1c2ccccc2c2cc(NC(=O)c3cc(OC)cc(OC)c3)ccc21	.	?	-97*	?	2%	?
CC1CCN(S(=O)(=O)c2ccc3c(c2)CCN3)CC1	.	.	.	.	.	-11%[46 µM]
Cc1ccc2c(c1)C(=O)c1ccccc1CS2=O (stereo not given)	.	-23%	?	2.5µM*	-1%	0%
COc1ccccc1C1C2=C(N=c3s/c(=C/c4cccc(OCC(=O)O)c4)c(=O)n31)c1ccccc1CC2 (stereo not given)	.	28µM*	170	?	1%	?
CC(=O)N1CCN(CC(=O)Nc2cc([N+](=O)[O-])ccc2Cl)CC1	.	.	.	35µM*	.	.
Cc1noc(NS(=O)(=O)c2ccc(N/C=C\C(=O)c3cccc4ccccc34)cc2)c1C	.	.	.	4µM*	1%	.
COc1ccc(OC)c(NC(=O)COCc2cc(-c3ccc(F)cc3)on2)c1	.	.	.	.	.	7%[46 µM]
CCSc1nnc([C@@H]2CCCN2C(=O)OC(C)(C)C)o1	?	-8%	-8	?	-4%	7%
CC(C)c1ccc2c(c1)CC[C@H]1[C@@](C)(CN)CCC[C@@]21C	.	-5%	.	-3%[13.5 µM]	-6%[7.66 µM]	.
O=S(=O)(NCc1cn2ccccc2n1)c1cc(F)ccc1F	1	-11%	-100*	-4%	0%	-7%
CCCOC(=O)CSc1nnc2ccc3ccccc3n12	.	.	.	.	.	9%[46 µM]
O=C(NNS(=O)(=O)c1ccc([N+](=O)[O-])cc1)c1cnn(-c2ccccc2)c1-n1cccc1	8	-3%	-100*	?	1%	-4%
SMILES	IMPase cell inh	HPGD inh	PNC inhibitor	ALDH1A1 inh	Luc counter	LMNA splice mod
CC(CC(=O)O)(CC(=O)O)C(=O)O	.	-1%	.	3%[13.5 µM]	-2%[7.66 µM]	.
O=C(c1nn(Cc2ccccc2)c(=O)c2ccccc12)N1CCN(C/C=C/c2ccccc2)CC1	14	-5%	37	13µM*	0%	11%
CCN1C(=O)c2cccc3c(NC(=O)c4ccc(S(=O)(=O)N(C)C)cc4)ccc1c23	13	-11%	-16	2.8µM*	0%	?
CCOc1ccc(-c2cc(CCCC(=O)NCCCOC)no2)cc1	-4	-15%	14	-11%	-4%	11%
Cc1ccc2c(c1)N(CCC(=O)NCc1cccnc1)C(=O)CO2	14	-4%	49	23%	-6%	9%
COc1ccccc1CCNC(=O)C(=O)NCC(c1ccco1)S(=O)(=O)c1ccc(C)cc1 (stereo not given)	.	.	.	.	.	-3%[46 µM]
O=c1c2c(n3cnnc3n1-c1ccccc1)-c1ccccc1CC21CCCC1	.	-7%	19	?	7%	-10%
O=C(COc1ccc(Br)cc1)NNC(=S)NC(=O)c1ccccc1[N+](=O)[O-]	.	-4%	9	-8%	-5%	?
COC(=O)[C@H](Cc1ccccc1)NC(=O)O[C@H]1C(=O)c2cc(OC)ccc2O[C@@H]1c1ccc(OC)c(Br)c1	.	-4%	.	4%	0%	.
CC(=O)OCC1OC(C#CCC2CCCCC2)C=CC1OC(C)=O (stereo not given)	.	.	.	4.5µM*	.	.
CSc1nnc2c3cc(F)ccc3n(Cc3ccccc3)c2n1	-11	-11%	-6	?	-1%	5%
C/C(=C\C(=O)c1ccccc1)Nc1ccc(O)cc1	8	-8%	-25	-12%	21%	-2%
COC(=O)/C=C1\OC(c2ccccc2)=CC1=O	.	20µM*	-13	10µM*	-1%	?
COc1ccc(NC(=O)CN(C)S(=O)(=O)c2ccc3c(c2)CCCN3C(C)=O)cc1Cl	.	.	.	.	.	-3%[46 µM]
CC(C)=NOC[C@@H](O)[C@@H]1O[C@@H]2OC(C)(C)O[C@@H]2[C@H]1O	.	.	.	9%[13.5 µM]	.	.
COC(=O)C(/C=N/OCc1ccc([N+](=O)[O-])cc1)NC(=O)c1cccc(Cl)c1 (stereo not given)	-3	-3%	-98*	1.4µM*	-4%	-5%
